The subject of assay [1] is Plasmodium falciparum Sir2 (PF13_0152, Sir2A). Briefly: Plasmodium falciparum Sir2A binding compounds – biochemical, small-molecule microarray, 635 nm fluorescence, primary screen (AID 1098).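 Further: score merges spot fluorescence intensity with its signal-to-noise ratio.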 The settings on record: fluorescence 635 nm, higher = more signal.
Assay [2] is described as follows: probe aDKK1 binding to arrayed compounds – biochemical, biotinylated probe, 635/667 nm fluorescence, primary screen (AID 1099).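 Further: score merges 667nm spot fluorescence with signal to noise across triplicate slides.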 As to conditions: small-molecule microarray, higher = more signal.
Assay [3] in a line: probe aCHRDL2 binding to arrayed compounds – biochemical, biotinylated probe, 635/667 nm fluorescence, primary screen (AID 1100). The settings on record: small-molecule microarray, higher = more signal.
Assay [4] can be described thus: change in splice reporter luminescence, either direction, cell-based, HEK293, spliceosome inhibition project, primary screen (AID 1101).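 Further: HEK293 cells carrying a splicing-competent luciferase reporter gene; test concentration not given here.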 As to conditions: HEK293 splicing luciferase reporter, 24 h, higher = more signal, called active from +8 up or from −8 down. For orientation: A reporter such as luciferase makes a cellular process visible.
Assay [5] deals with Fibroblast growth factor 10 (Homo sapiens) (UniProt O15520). Briefly: compounds binding fibroblast growth factor 10 – biochemical, small-molecule microarray, 635 nm fluorescence, primary screen (AID 1102). As to conditions: FGF10 binding, fluorescence 635 nm, higher = more signal.
Assay [6] deals with glycogen synthase kinase-3 (GSK3A per assay name; protocol says GSK3B). Briefly: compounds binding glycogen synthase kinase-3 – biochemical, small-molecule microarray, 635 nm fluorescence, GSK3A, primary screen (AID 1103). Further: the record names both GSK3A and GSK3B. As to conditions: fluorescence 635 nm, higher = more signal.
The target in assay [7] is Epidermal growth factor receptor (Homo sapiens) (UniProt P00533). The experiment in a line: compounds binding epidermal growth factor receptor – biochemical, small-molecule microarray, 635 nm fluorescence, primary screen (AID 1104).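 Further: score merges 667 nm emission intensity with spot signal to noise over triplicate slides.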 As to conditions: EGFR binding, higher = more signal.
The target in assay [8] is Follistatin-related protein 3 (Homo sapiens) (UniProt O95633). Briefly: compounds binding follistatin-related protein 3 – biochemical, small-molecule microarray, 635 nm fluorescence, primary screen (AID 1105).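 Further: score merges emission near 667 nm and signal to noise per printed spot across three slides.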 As to conditions: FSTL3 binding, higher = more signal.
Assay [9] concerns the target Dickkopf-related protein 1 (Homo sapiens) (UniProt O94907). The experiment in a line: small molecules binding DKK1 protein – biochemical, small-molecule microarray, 635 nm fluorescence scan, primary screen (AID 1106).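 Further: score merges emission near 667 nm with signal to noise over three replicate slides.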 The settings on record: higher = more signal.
Assay [10] concerns Inhibin beta A chain (activin A). Briefly: small molecules binding activin A – biochemical, small-molecule microarray, 635 nm fluorescence scan, primary screen (AID 1107).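 Further: mouse activin A protein probed at 4.33 µg/mL on printed slides; score merges bound-protein fluorescence near 667 nm with spot signal-to-noise.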 As to conditions: INHBA, higher = more signal.
Assay [11] relates to Human papillomavirus type 1a protein E7 (residues 44-93). The experiment in a line: small molecules binding HPV E7 44-93 – biochemical, small-molecule microarray, residues 44-93, 635 nm fluorescence, primary screen (AID 1108).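 Further: E7 fragment applied at 1 µg/mL in TBST for 1 h at 4 C; score combines spot fluorescence with its signal to noise ratio.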 As to conditions: fluorescence 635 nm, higher = more signal.
Assay [12] in a line: hepatitis C replication reporter changes, two-sided – Huh7 cells, luciferase reporter, HCV replication inhibitor project, primary screen (AID 1109).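 Further: huh7 hepatoma cells harbouring a luciferase neomycin HCV replicon reporter; luciferase luminescence as measure of HCV replicon replication; test concentration not given here.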 The settings on record: Huh7 HCV replicon luciferase reporter, 48 h; higher = more signal.
The target of assay [13] is Left-right determination factor 2 (Homo sapiens) (UniProt O00292). The experiment in a line: small molecules binding LEFTY2 protein – biochemical, small-molecule microarray, 635 nm fluorescence scan, primary screen (AID 1110). The settings on record: higher = more signal.
The target in assay [14] is Calmodulin-1 (Homo sapiens) (UniProt P0DP23). The experiment in a line: small molecules binding calmodulin-1 with EGTA – biochemical, small-molecule microarray, Cy5-labelled CALM1, profiling panel (AID 1111).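 Further: labelled calmodulin applied in Tris saline Tween buffer holding calcium plus EGTA and DTT.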 As to conditions: Cy5-CALM1 binding fluorescence, higher = more signal.
For assay [15] the target is unchanged. The experiment in a line: small molecules binding Ca-loaded calmodulin-1 – biochemical, small-molecule microarray, Cy5-labelled CALM1, plus calcium, artefact control for SMM control-protein annotation, profiling panel (AID 1112).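 Further: score merges spot fluorescence with signal to noise from triplicate slides.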 The settings on record: Cy5-CALM1 binding fluorescence, higher = more signal.
Assay [16] in a line: probe aWnt5a binding to arrayed compounds – biochemical, biotinylated probe, 635/667 nm fluorescence, primary screen (AID 1113).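 Further: score merges 667 nm fluorescence intensity with signal-to-noise per printed feature.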 The settings on record: small-molecule microarray, higher = more signal.
Assay [17] is described as follows: probe aShh binding to arrayed compounds – biochemical, biotinylated probe, 635/667 nm fluorescence, primary screen (AID 1114).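 Further: probe is biotin-labelled aShh protein from a stem cell growth factor screen; measures binding of labelled protein to compounds printed on the slide; score merges feature fluorescence at 667 nm with signal-to-noise.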 The settings on record: small-molecule microarray, higher = more signal.
The nature of assay [18]: probe aNog binding to arrayed compounds – biochemical, biotinylated probe, 635/667 nm fluorescence, primary screen (AID 1115).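 Further: probe is biotinylated aNog protein used at 0.15 µg/mL for 1 h at 4 C; z-score combines 667 nm fluorescence of each spot with its signal to noise.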 The settings on record: small-molecule microarray, higher = more signal.
Assay [19] addresses Torsin-1A-interacting protein 1 (Homo sapiens) (UniProt Q5JTV8). Briefly: compound microarray binding of lysate hLAP1 – cell lysate, small-molecule microarray, COS7 lysate, 635/667 nm fluorescence, primary screen (AID 1116). The settings on record: 635 nm fluorescence, higher = more signal.
For assay [20], the target named is Alpha-bungarotoxin (Bungarus multicinctus) (UniProt P60615). Briefly: compounds binding labelled alpha-BTX control protein – biochemical, small-molecule microarray, Alexa647 label, 635/667 nm fluorescence, artefact control for SMM control protein annotation, profiling panel (AID 1117). The settings on record: alpha-BTX-A647 binding fluorescence, higher = more signal.

Our source for the composite z-score and z-score values is PubChem BioAssay.

Activity calls are given as the source filed them.

Sequence of Dickkopf-related protein 1 (Homo sapiens) (O94907 whole entry, looked up): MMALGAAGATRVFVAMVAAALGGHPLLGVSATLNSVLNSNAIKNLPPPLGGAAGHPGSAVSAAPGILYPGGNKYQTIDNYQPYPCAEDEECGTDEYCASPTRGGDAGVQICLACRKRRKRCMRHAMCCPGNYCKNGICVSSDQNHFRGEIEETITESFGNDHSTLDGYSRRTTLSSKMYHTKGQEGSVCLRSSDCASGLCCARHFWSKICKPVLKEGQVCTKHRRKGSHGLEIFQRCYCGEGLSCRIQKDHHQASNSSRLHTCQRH
Sequence of Torsin-1A-interacting protein 1 (Homo sapiens) (Q5JTV8 whole entry, looked up): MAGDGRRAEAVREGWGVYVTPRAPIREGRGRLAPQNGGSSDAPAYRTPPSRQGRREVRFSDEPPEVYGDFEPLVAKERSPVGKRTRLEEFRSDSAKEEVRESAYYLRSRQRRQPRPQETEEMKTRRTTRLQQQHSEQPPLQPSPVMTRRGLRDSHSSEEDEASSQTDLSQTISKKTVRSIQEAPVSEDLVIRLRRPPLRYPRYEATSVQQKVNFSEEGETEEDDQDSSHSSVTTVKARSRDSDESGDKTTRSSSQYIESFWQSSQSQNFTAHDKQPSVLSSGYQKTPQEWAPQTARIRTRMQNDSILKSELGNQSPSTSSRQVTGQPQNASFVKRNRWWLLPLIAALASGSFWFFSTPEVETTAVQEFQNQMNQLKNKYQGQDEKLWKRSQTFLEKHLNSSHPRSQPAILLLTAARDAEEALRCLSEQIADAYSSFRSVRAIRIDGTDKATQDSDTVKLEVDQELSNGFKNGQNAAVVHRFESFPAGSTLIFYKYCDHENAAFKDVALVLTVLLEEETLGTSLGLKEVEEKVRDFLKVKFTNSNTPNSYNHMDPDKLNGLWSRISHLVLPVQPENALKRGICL
Sequence of Left-right determination factor 2 (Homo sapiens) (O00292 whole entry, looked up): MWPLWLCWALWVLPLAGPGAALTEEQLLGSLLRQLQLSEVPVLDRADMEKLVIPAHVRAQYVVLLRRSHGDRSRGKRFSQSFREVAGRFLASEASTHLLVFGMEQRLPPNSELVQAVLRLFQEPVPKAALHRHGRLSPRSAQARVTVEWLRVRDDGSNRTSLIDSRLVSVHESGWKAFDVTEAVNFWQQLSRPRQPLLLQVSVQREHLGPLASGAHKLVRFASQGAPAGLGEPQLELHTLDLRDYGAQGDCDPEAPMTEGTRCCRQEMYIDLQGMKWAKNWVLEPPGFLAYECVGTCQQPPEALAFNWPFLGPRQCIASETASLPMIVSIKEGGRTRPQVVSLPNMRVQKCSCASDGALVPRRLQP
Sequence of Alpha-bungarotoxin (Bungarus multicinctus) (P60615 whole entry, looked up): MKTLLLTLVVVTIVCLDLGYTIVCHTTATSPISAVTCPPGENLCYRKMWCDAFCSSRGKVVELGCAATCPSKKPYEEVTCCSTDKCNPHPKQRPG
Sequence of Follistatin-related protein 3 (Homo sapiens) (O95633 whole entry, looked up): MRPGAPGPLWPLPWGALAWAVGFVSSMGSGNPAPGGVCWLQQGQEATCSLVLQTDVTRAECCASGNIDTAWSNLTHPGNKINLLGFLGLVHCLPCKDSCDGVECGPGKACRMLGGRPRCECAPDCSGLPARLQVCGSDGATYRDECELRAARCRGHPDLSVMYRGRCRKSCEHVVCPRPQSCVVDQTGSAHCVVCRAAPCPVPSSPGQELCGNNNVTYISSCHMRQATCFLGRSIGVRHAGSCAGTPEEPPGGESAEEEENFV
Sequence of Fibroblast growth factor 10 (Homo sapiens) (O15520 whole entry, looked up): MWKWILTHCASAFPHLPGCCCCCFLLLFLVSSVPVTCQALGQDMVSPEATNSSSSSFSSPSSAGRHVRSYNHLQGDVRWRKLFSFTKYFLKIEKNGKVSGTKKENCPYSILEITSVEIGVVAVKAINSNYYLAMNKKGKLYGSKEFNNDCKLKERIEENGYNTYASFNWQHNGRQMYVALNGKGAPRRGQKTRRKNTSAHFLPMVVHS
Sequence of Epidermal growth factor receptor (Homo sapiens) (P00533 whole entry, looked up): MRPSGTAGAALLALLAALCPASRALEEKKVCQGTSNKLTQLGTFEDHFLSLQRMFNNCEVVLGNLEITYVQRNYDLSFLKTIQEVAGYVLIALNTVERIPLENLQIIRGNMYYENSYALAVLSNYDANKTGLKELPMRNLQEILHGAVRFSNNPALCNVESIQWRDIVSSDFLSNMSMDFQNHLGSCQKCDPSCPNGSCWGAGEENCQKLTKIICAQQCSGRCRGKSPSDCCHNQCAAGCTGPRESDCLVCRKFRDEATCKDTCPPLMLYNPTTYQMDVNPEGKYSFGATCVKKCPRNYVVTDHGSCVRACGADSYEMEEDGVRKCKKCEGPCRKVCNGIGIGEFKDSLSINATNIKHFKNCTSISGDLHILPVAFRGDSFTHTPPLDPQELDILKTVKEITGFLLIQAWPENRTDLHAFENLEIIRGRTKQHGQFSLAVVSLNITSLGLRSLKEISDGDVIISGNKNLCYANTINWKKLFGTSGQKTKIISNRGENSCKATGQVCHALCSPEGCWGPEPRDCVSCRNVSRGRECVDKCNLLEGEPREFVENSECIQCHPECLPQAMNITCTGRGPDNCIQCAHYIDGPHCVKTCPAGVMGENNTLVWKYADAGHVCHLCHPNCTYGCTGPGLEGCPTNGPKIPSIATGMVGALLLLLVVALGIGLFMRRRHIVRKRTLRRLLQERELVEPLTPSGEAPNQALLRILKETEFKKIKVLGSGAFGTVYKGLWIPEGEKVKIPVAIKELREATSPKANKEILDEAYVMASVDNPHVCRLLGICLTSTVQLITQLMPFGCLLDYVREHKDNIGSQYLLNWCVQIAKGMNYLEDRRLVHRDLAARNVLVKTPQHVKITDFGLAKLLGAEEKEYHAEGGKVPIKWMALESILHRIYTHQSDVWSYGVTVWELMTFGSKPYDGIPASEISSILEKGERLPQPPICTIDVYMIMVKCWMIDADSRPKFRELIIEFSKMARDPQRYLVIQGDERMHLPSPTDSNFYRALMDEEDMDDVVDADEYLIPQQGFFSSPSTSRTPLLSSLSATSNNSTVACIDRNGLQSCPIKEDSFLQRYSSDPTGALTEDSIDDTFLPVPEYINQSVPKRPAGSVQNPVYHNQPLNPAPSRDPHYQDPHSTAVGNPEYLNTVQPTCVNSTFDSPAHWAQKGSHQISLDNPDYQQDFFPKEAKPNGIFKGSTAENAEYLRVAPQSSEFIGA

On to `O=C1OCC=C[C@H]2OC34C=CCN(c5ccc6ccccc6c5)C(=O)[C@H]3N(CCCCCO)C(=O)[C@@H]4[C@@H]12` (stereo not given in full), for which the composite z-score was 1.88 in assay [1]; 0.07 in assay [2]; 0.878 in assay [3]; -1.17 in assay [5]; -1.55 in [6]; -1.44 in assay [7]. The composite z-score in [8] is -1.56; in assay [9], -1.41; in [10], -0.255; in [11], 0.203; in assay [13], -2.05; in assay [14] it was -0.402. For the same compound, the composite z-score in [15] is 0.239; in assay [16] it was -0.098; in assay [17], 0.151; in assay [18] it was 0.244; in assay [19] it was 1.35; in assay [20], -0.0602. Moreover, the z-score in assay [4] was -0.57 (inactive); in assay [12], -0.078.
Take `C=C(CCCC)C(=O)CC[C@H](OC(=O)c1ccccc1-c1ccccc1C(=O)O)c1ccccc1OCCO`: the composite z-score was 0.855 in [1]; -0.475 in [2]; -0.336 in assay [3]; 0.271 in assay [5]; -0.218 in assay [6]; -0.226 in assay [7]. Also, the composite z-score was -0.279 in assay [8]; 0.145 in assay [9]; 1.28 in assay [10]; 0.166 in assay [11]; -0.171 in [13]; -0.378 in assay [14]. For the same compound, the composite z-score in assay [15] was -0.814; in assay [16], -0.0944; in assay [17], 0.318; in assay [18], 0.397; in [19], 0.442; in [20], 0.26. In addition, the results for the z-score in assay [4] and in [12] were 2.02 (inactive) and -2.31, respectively.
With `COc1ccc([Si](C)(C)[C@H]2[C@H](CC(=O)N3Cc4ccccc4C[C@H]3CO)O[C@@]3(C(=O)N(Cc4ccc(N5C(=O)c6cccc7cccc5c67)cc4)c4ccccc43)[C@@H]2C)cc1`, the composite z-score was 0.959 in assay [1]; -0.247 in [2]; -0.0288 in [3]; 0.884 in assay [5]; 1.28 in [6]; 0.868 in assay [7]. Further, the composite z-score turned out to be 1.31 in assay [8]; 0.879 in assay [9]; 0.473 in [10]; 1.3 in assay [11]; 0.952 in assay [13]; 0.732 in [14]. The composite z-score in [15] is 0.049; in assay [16] it was -0.124; in assay [17], -0.279; in [18] it was -0.49; in assay [19] it was 1.65; in assay [20], 0.609. The values for the z-score in assay [4] and in assay [12] were -0.91 (inactive) and -3.26, respectively.
For `CCOC(=O)C1=CC[C@@H](c2ccccc2)N(S(=O)(=O)c2ccc(C)cc2)[C@H]1C=Cc1ccccc1`, the composite z-score in assay [1] is 1.66; in assay [2], 0.37; in assay [3] it was 1.03; in [5], 0.322; in assay [6] it was 0.193; in [7], -0.647. In addition, the composite z-score was -0.745 in assay [8]; -0.548 in assay [9]; 0.58 in [10]; 0.261 in [11]; -0.481 in assay [13]; 0.401 in assay [14]. The composite z-score in assay [15] is -0.401; in [16] it was 0.127; in assay [17] it was -0.13; in [18] it was -0.5; in assay [19], 0.381; in assay [20] it was 0.621. The z-score is 0.151 (inactive) in assay [4] and -1.83 in assay [12].
As to `COc1ccc(C(O)C2C=CC3C(=O)N(c4ccccc4)C(=O)C3N2Nc2ccc(C(C)C)cc2)c2ccccc12` (stereo not given), the composite z-score in [1] worked out at 1.6; in [2], 0.661; in [3], 0.942; in assay [5] it was 0.839; in assay [6] it was 1.29; in [7], 0.0751. Besides, the composite z-score in assay [8] is 1.04; in assay [9], -0.0879; in [10] it was 0.87; in assay [11], 1.39; in assay [13], -0.146; in assay [14], 1.17. The composite z-score in assay [15] was 0.922; in assay [16] it was 0.0068; in assay [17], 0.232; in assay [18], -0.229; in assay [19], 0.865; in assay [20], 2.55. The z-score in assay [4] was 0.48 (inactive); in assay [12] it was -0.716.
Consider `COCCOC(=O)N1C(=O)[C@@]2(c3cc(C#CCNC(N)=O)ccc31)[C@H](c1ccc(O)cc1)N1[C@H](c3ccccc3)[C@H](c3ccccc3)OC(=O)[C@H]1[C@@H]2C(N)=O`, for which the composite z-score in assay [1] is -0.583; in assay [2], -0.224; in assay [3] it was 0.444; in assay [5] it was -1.62; in assay [6], -1.32; in [7] it was -1.9. For the same compound, the composite z-score in [8] is -2.16; in assay [9], -1.86; in assay [10] it was -1.08; in [11], -0.8; in assay [13], -2.24; in assay [14], -0.747. In addition, the composite z-score is 0.502 in [15]; -0.377 in assay [16]; -0.378 in assay [17]; -0.0585 in assay [18]; -0.448 in assay [19]; -2.27 in assay [20]. The results for the z-score in [4] and in [12] were 0.00136 (inactive) and -0.101, respectively.
